Measurements from PubChem BioAssay.
Activity calls are given as the source filed them. No stated cut-off is given here; in the data, active means fold change permeability below about 0.7 or above about 1.3; inactive means in between.

assay: compounds altering in vitro BBB leakiness – cell-based, FITC-avidin fluorescence, HTS, primary screen (AID 1963498); settings: brain endothelial barrier, actives lie on both sides; further: test concentration not given here

SMILES | fold change permeability
Cc1c2ccncc2c(C)c2c1[nH]c1ccccc12 | 1.2 (inactive)
O=C(O)CC[N+](=O)[O-] | 0.9 (inactive)
CCCN(CCC)[C@@H]1CCc2cccc(O)c2C1 | 1.2 (inactive)
CCCN(CCC)C1Cc2cc(OC)c(OC)cc2C1 | 0.8 (inactive)
CC(C)(C)c1cc(C(C)(C)C)c2c(c1)C(O)(C(F)(F)F)C(=O)O2 (stereo unspecified) | 1.2 (inactive)
CN(c1nc2ccccc2s1)C1CCN(C[C@H](O)COc2ccc(F)c(F)c2)CC1 | 1.6 (active)
CCc1c(C(=O)C(N)=O)c2c(OCC(=O)O)cccc2n1Cc1ccccc1 | 1.1 (inactive)
Nc1ccncc1 | 0.9 (inactive)
Nc1ncnc2c1ncn2[C@@H]1O[C@H](COP(=O)(O)CP(=O)(O)OP(=O)(O)O)[C@H](O)C1O (stereo partly specified) | 0.9 (inactive)
COc1cc2c3c(c1OC)-c1ccccc1C[C@H]3N(C)CC2 | 1.9 (active)
O=C(N[C@H]1CN2CCC1CC2)c1c[nH]c2ccsc2c1=O | 0.9 (inactive)
NC(CCP(=O)(O)O)C(=O)O (stereo unspecified) | 1 (inactive)
COc1ccc(C(CN(C)C)C2(O)CCCCC2)cc1 (stereo unspecified) | 1 (inactive)
COc1ccc(OC)c(C(O)C(C)N)c1 (stereo unspecified) | 0.8 (inactive)
CCN1CCN(C(=O)Cc2ccc(Nc3ncc(F)c(Nc4ccc(C(=O)Nc5ccccc5Cl)cc4)n3)cc2)CC1 | 1.1 (inactive)
Nc1ccc(CCN2CCN(c3cccc(C(F)(F)F)c3)CC2)cc1 | 1.8 (active)
CNCCc1c[nH]c2ccc(O)cc12 | 0.8 (inactive)
Cc1cccc(C)c1NC1=NCCCS1 | 1.9 (active)

SMILES | fold change permeability
NNC(N)=O | 1 (inactive)
CN[C@@H]1Cc2cccc3[nH]c(=O)n(c23)C1 | 0.8 (inactive)
CCCCCCCCCCCCCC(=O)O[C@@H]1[C@@H](C)[C@@]2(O)[C@@H](C=C(CO)C[C@]3(O)C(=O)C(C)=C[C@@H]23)[C@@H]2C(C)(C)[C@]12OC(C)=O | 1.1 (inactive)
CC(C(O)c1ccc(O)cc1)N1CCC(Cc2ccccc2)CC1 (stereo unspecified) | 1.3 (active)
CCCN1CCC[C@@H]2Cc3nc(N)ncc3C[C@H]21 | 1.1 (inactive)
C=CCN1C[C@H](C)N([C@H](c2ccc(C(=O)N(CC)CC)cc2)c2cccc(OC)c2)C[C@H]1C | 0.7 (active)
CCCN1CCC[C@@H](c2cccc(O)c2)C1 | 1 (inactive)
NCCc1c[nH]c2ccc(C(N)=O)cc12 | 1 (inactive)
NC(CP(=O)(O)O)C(=O)O (stereo unspecified) | 1 (inactive)
CP(=O)(O)C1=CCNCC1 | 1.4 (active)
CN1[C@H]2C[C@H](OC(=O)[C@H](CO)c3ccccc3)C[C@@H]1[C@@H](O)C2 | 0.8 (inactive)
CC(C)C[C@H](NP(=O)(O)O[C@@H]1O[C@@H](C)[C@H](O)[C@@H](O)[C@H]1O)C(=O)N[C@@H](Cc1c[nH]c2ccccc12)C(=O)O | 1.4 (active)
Oc1ccc2c3c1O[C@H]1c4[nH]c5ccccc5c4C[C@@]4(O)[C@@H](C2)N(CC2CC2)CC[C@]314 | 1 (inactive)
O=[N+]([O-])/C=C/c1ccc2c(c1)OCO2 | 1.4 (active)
CC(C)NP(=O)(NC(C)C)OP(=O)(NC(C)C)NC(C)C | 1.1 (inactive)
NCC(CP(=O)(O)O)c1ccc(Cl)cc1 (stereo unspecified) | 1 (inactive)
Cc1ncc(CNC(=O)N(CCCl)N=O)c(N)n1 | 0.9 (inactive)
CC(CCc1ccccc1)NC(C)C(O)c1ccc(O)cc1 (stereo unspecified) | 0.8 (inactive)
